# Assay results as given in PubChem BioAssay (NCI).
# About 83,000 compounds went through this panel and 20% of them were active in at least one assay; those are over-represented in the sample as a whole.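 For each line, cells grew in 96-well plates with the test compound present at a single concentration for 48 hours.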 Unmarked numbers belong to inactive results. Active and inactive are the calls of the source. How the source made its calls: active means growth percent below 10; inactive means the rest.
# What was measured:
# Assay in all cases: NCI-60 one-dose screen, 48 h (100 = growth as untreated, 0 = no growth, -100 = all killed)
# Conditions in all cases: 10 µM unless noted
# SR leukemia = system: SR leukemia
# RPMI-8226 leukemia = system: RPMI-8226 leukemia
# OVCAR-8 ovarian = system: OVCAR-8 ovarian
# OVCAR-5 ovarian = system: OVCAR-5 ovarian
# OVCAR-4 ovarian = system: OVCAR-4 ovarian
# SK-OV-3 ovarian = system: SK-OV-3 ovarian
# IGROV1 ovarian = system: IGROV1 ovarian
# OVCAR-3 ovarian = system: OVCAR-3 ovarian
# HS 578T breast = system: HS 578T breast
# NCI/ADR-RES ovarian = system: NCI/ADR-RES ovarian
Compound,growth (SR leukemia),growth (RPMI-8226 leukemia),growth (OVCAR-8 ovarian),growth (OVCAR-5 ovarian),growth (OVCAR-4 ovarian),growth (SK-OV-3 ovarian),growth (IGROV1 ovarian),growth (OVCAR-3 ovarian),growth (HS 578T breast),growth (NCI/ADR-RES ovarian)
N#Cc1c(-c2cccs2)cc(-c2cccnc2)[nH]c1=O,95.9%,98.6%,97.9%,96.9%,118%,97.2%,108%,104%,102%,103%
CC(C)(C)c1cc(-c2nc3ccc(N4CCN(S(C)(=O)=O)CC4)cc3[nH]2)cc(C(C)(C)C)c1O,56.2%,79.5%,78.9%,105%,88.6%,79.5%,96.4%,98.8%,86.4%,93.1%
Cn1cc(-c2nonc2-c2c[nH]c3ccc(Br)cc23)c2cc(Br)ccc21,20.5%,41.3%,34%,37.6%,-2.18% (active),53.7%,59%,33.6%,31.6%,36.6%
COc1ccc(-c2cc(-c3ccc(Cl)cc3)c(C#N)c(=O)n2CCCCC(=O)Nc2ccccc2N)cc1,15.5%,0.147% (active),42.8%,58.6%,66.5%,78%,47.4%,69.5%,75.7%,37.3%
COc1ccc2nc3ccc(OC)cc3c(SCCCN)c2c1,-30.8% (active),-22.7% (active),76.1%,83.2%,63.9%,95%,97.2%,71.3%,89.7%,86.9%
COc1ccc(/C=N/NC(=O)CCN2c3ccccc3Sc3ccccc32)cc1,33.8%,94%,99.3%,86.3%,89.6%,97.1%,66.3%,76.4%,85.9%,69.4%
c1ccc(CNc2c3ccccc3nc3ccccc23)cc1,11.7%,7.65% (active),26.1%,45.7%,43.2%,46.7%,29.8%,51.7%,56.1%,37.6%
N=C(N)c1ccc(-c2ccc(-c3cc(Cl)cc(Cl)c3)o2)o1,-50% (active),-33.6% (active),-41.7% (active),-72.2% (active),-76.3% (active),-59% (active),-52.5% (active),-87.9% (active),64.8%,-38.5% (active)
Cc1nc(-c2ccccc2)cc2c(O)c(C(=O)NN)[nH]c(=O)c12,106%,103%,106%,110%,112%,103%,7.89% (active),105%,109%,118%
O=C1Nc2ccccc2/C1=C\c1nc(-c2ccccc2)n2ccccc12,101%,81.9%,95.5%,90.6%,73.7%,81%,67%,115%,118%,93.9%
CCOC(=O)Cn1c(O)c(N=Nc2ccc(S(N)(=O)=O)cc2)c2cc(Br)ccc21,75.3%,79.5%,56.5%,85.9%,31.2%,81.9%,73%,84.9%,89.7%,89.7%
Cc1ccc(NC(=S)NNC(=S)NNc2ccccc2)cc1C,56.8%,78.9%,98.2%,105%,114%,104%,98.5%,73.9%,94.4%,110%
Cn1cc(-c2csc(-c3ccc(Cl)cc3)n2)c2cccnc21,0.516% [100 µM] (active),-24.4% [100 µM] (active),13.5% [100 µM],-49.3% [100 µM] (active),-28.1% [100 µM] (active),-57.1% [100 µM] (active),-21.5% [100 µM] (active),-75.7% [100 µM] (active),9.04% [100 µM] (active),-35.5% [100 µM] (active)
Fc1ccc(Nc2nc3nonc3nc2Nc2ccc(I)cc2)cc1,-4.09% (active),-11.6% (active),4.01% (active),37.5%,17.8%,-24.5% (active),23.2%,9.78% (active),8.99% (active),4.92% (active)
Cc1cc2c([nH]1)CSc1cc(S(=O)(=O)c3ccccc3)c(=O)[nH]c1-2,12.8% [100 µM],21.3% [100 µM],24.3% [100 µM],69.9% [100 µM],43.1% [100 µM],22% [100 µM],42.6% [100 µM],-15.6% [100 µM] (active),47.5% [100 µM],15.7% [100 µM]
C=CCn1c(SCC(=O)NCc2cc(C)c(O)c(C)c2)nc2ccc(Cl)cc2c1=O,-34.1% (active),-100% (active),106%,88.4%,86.2%,109%,65%,101%,98.7%,97.1%
Cc1noc(C)c1C(=O)OCc1coc2ccccc2c1=O,45.3%,30.1%,91.8%,71.6%,62.8%,109%,82.6%,44.9%,78.3%,90.7%
NC(=O)c1c(NC(=O)c2ccccc2)sc2c1CCC(=O)C2,7.6% (active),-10.3% (active),17.2%,20.3%,-5.57% (active),50.9%,27.1%,7.93% (active),24.5%,7.2% (active)
CCCCOC(=O)OCc1cc(=O)c(O)co1,104%,106%,102%,102%,104%,105%,110%,114%,101%,108%
CCCCC[C@@H]1Cc2cc(O)c(C(=O)O)c3c2[C@H](C[C@]2(OC[C@@H](CC(=O)[C@@](C)(CC)C(=O)OC)[C@@H]2C)O3)O1,105%,108%,99.4%,111%,104%,104%,103%,111%,99.8%,113%
CCCc1cc(NC)nc(S(=O)(=O)CC)n1,102%,101%,110%,101%,115%,116%,105%,119%,108%,104%
Cc1ccccc1Cn1cnc2ccc(-c3cc(NC(=O)c4ccc(NC5CCN(C)CC5)cc4)n[nH]3)cc21,52.9%,77.1%,104%,69.9%,62.5%,75.7%,26.5%,99.8%,2.06% (active),104%
N#Cc1cccc(F)c1,98.1%,113%,109%,83.1%,118%,111%,106%,126%,107%,104%
O=C(Nc1cccnc1Nc1ccc(F)cc1)c1cn(Cc2cccc(Oc3ccccc3)c2)nn1,23.4%,78.9%,81.4%,115%,86.5%,87.4%,91.2%,71.9%,69.3%,37.8%
Cc1cc(=O)[nH]c2c(C#N)cnn12,112%,101%,98.7%,97.7%,111%,106%,97.2%,101%,92.6%,102%
CCS/C(Nc1ccccc1)=C(\C#N)C(=O)N/N=C/c1ccc(Cl)cc1Cl,19.5%,9.68% (active),28.6%,72.5%,56.5%,15.5%,49.1%,1.46% (active),-6.44% (active),10.8%
